Screens as filed in PubChem.
Tau filament bind – binders of human tau filaments | recombinant tau filaments, thioflavin S fluorescence, 15 h; filaments grown with octadecylsulfate alongside compound | Potency, µM (top dose mostly 57.1 µM) | actives 2% (n = 71,000);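 note: actives lower thioflavin S fluorescence by blocking filaments or displacing dye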
Target sequence (P10636 whole entry, looked up): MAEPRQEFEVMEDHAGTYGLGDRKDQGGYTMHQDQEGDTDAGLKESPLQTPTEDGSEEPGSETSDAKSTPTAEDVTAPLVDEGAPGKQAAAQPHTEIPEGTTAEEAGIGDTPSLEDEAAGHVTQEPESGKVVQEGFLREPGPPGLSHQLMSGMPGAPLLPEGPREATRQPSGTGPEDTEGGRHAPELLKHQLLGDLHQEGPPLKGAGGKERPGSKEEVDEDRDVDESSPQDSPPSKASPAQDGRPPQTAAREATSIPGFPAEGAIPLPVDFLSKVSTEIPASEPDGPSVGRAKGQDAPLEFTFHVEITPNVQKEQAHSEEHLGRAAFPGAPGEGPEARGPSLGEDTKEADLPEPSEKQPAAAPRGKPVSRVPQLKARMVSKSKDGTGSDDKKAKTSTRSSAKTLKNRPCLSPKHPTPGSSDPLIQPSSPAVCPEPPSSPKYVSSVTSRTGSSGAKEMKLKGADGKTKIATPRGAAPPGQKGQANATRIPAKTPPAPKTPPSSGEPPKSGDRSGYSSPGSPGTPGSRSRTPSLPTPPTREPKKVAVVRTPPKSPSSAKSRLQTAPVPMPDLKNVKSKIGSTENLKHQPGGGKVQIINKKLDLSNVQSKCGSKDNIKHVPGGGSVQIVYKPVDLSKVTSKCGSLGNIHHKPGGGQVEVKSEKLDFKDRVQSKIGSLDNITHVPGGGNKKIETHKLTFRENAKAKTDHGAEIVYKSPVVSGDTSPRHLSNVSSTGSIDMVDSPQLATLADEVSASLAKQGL
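His-tagged recombinant human tau (exons 2, 3 and 10 included), 1 uM, was induced to fibrillize by 30 uM sodium octadecylsulfate with compound present. After 15 h at 37 C, thioflavine S fluorescence (ex 450, em 510 nm) was read.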
Pol III holo inh – DNA polymerase III holoenzyme inhibition | reconstituted DNA polymerase III holoenzyme replication, biochemical | actives 0.25% (n = 71,000) | Potency, µM (series often up to 57.1 µM)
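Reconstituted *E. coli* holoenzyme (0.35 nM Pol III, 1 nM beta, 154 nM SSB, 2 nM primase) was preincubated with compound for 15 min at RT. Synthesis on 1.4 nM ssM13Gori ran 35 min, then was stopped with PicoGreen/EDTA and read as dsDNA fluorescence.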
Hsp90 Hop PPI – changes Hsp90-Hop TPR2A binding signal, up or down. AlphaScreen TPR2A-His6 binding biotin-Hsp90 C-terminal peptide. actives 0.44% (n = 71,000). Potency, µM (highest dose often 57 µM); active = well fitted curve in either direction with a large enough effect; inconclusive = small, poorly fitted or top-dose-only effect, or another doubt
TsaE inh – inhibitors of E. coli YjeE (TsaE); purified YjeE enzyme, qHTS inhibition assay; Potency, µM; actives 0.05% (n = 71,000)
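Fluorescence polarization of a BODIPY Texas Red–ADP probe (2 uM) bound to purified YjeE (10 uM) was read after 15 min room-temperature incubation with compounds. Loss of polarization marks inhibitors; ADP serves as titrated control.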
BRCT PPI red – BRCT-phosphoprotein interaction inhibition (red fluorophore) | P38398 | BRCT-phosphopeptide binding, red fluorescence polarization | Potency, µM (titrated, usually from 76.9 µM), most hits filed as inhibitors | actives 0.03% (n = 75,000) | AID 892
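Fluorescence polarization: 100 nM His-tagged BRCA1 BRCT with 100 nM TAMRA-labelled phospho-BACH1 decapeptide, phosphate buffer pH 7.3 with 150 mM NaCl, DTT, 0.01% Tween 20; 12 min RT. Binding inhibition seen as FP decrease.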
BRCT PPI green – inhibitors of human BRCA1 BRCT-phosphoprotein interaction (green fluorophore). P38398. BRCA1 BRCT-phosphopeptide binding, green fluorescence polarization. Potency, µM (top dose mostly 76.9 µM), actives largely listed as inhibitors. actives 0.05% (n = 75,000). AID 875
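Fluorescence polarization: His-tagged BRCT (~35 kDa BRCA1 C-terminus, 250 nM) bound to 100 nM fluorescein-labeled phosphorylated 10-aa BACH1 peptide, pH 7.3 phosphate buffer with DTT and Tween 20. Compounds incubated 12 min at room temperature; inhibition read as lowered polarization.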
A number is an active result; – = inactive; ? = inconclusive; · = not tested or not shown; [ ] = remark or other dose. The list is not random: actives were taken first. Their share in the collection is about 2.4%. Unless noted, calls come from the whole dose curve; as a rule, active = well fitted curve in the direction sought with a large enough effect; inconclusive = small, poorly fitted or top-dose-only effect, or another doubt; inactive = no such curve, though single readings can be large; an effect the other way counts as inactive or inconclusive.

SMILES	Tau filament bind	Pol III holo inh	Hsp90 Hop PPI	TsaE inh	BRCT PPI red	BRCT PPI green
c1ccc(B2OC[C@@H]3OB(c4ccccc4)O[C@H]([C@@H]4COB(c5ccccc5)O4)[C@@H]3O2)cc1	–[11.4 µM]	–[11.4 µM]	–[11 µM]	–	–[15.4 µM]	–[15.4 µM]
COc1ccc2nc(NC(=O)C3CCN(S(=O)(=O)c4cccc5nsnc45)CC3)sc2c1	13µM	–	–	–	–	–
O=C(Nc1cccc(Oc2ccc3c(c2)C(=O)NC3=O)c1)c1ccco1	25µM	–	–	–	–	–
O=c1ccc2c(o1)/C(=C/C=C(Cl)Cl)CCC2	2µM	–[11.4 µM]	–[11 µM]	–	–	–
O=c1cnc2cnc(Oc3cccc(Cl)c3)nc2n1Cc1ccc(F)cc1	15.8µM	–	–	–	–	–
O=C1C=C(N2CCN(c3ccccn3)CC2)C(=O)c2c(O)ccc(O)c21	1.6µM	–[11.4 µM]	?	–	–[15.4 µM]	–[15.4 µM]
CCc1ccc(C2CC(c3ccccc3Cl)Nc3nc(N)nn32)cc1 (configuration not stated)	20µM	–	–	–	–	–
Oc1cc(O)c2c(c1)O[C@@H](c1ccc(O)c(O)c1)[C@H](O[C@@]1(c3cc(O)c(O)c(O)c3)Oc3cc(O)cc(O)c3[C@H](O)[C@@H]1O)C2	–[11.4 µM]	1µM	?	–	–[15.4 µM]	–[15.4 µM]
Cc1ccc(N)cc1O	–	–	–	–	–	–
Cc1c(C(=O)O)c(O)cc2c1C(=O)c1c(O)c([C@@H]3O[C@H](CO)[C@@H](O)[C@H](O)[C@@H]3O)c(O)c(O)c1C2=O	–	?	?	–	·	·
COc1ccc(C(C(O)C(=O)c2c[nH]c3ccccc23)N2CCN(c3ccc(OC)cc3)CC2)cc1 (configuration not stated)	13µM	–	–	–	–	–
COC(=O)c1ccc(C2c3c(oc4cc(C)c(C)cc4c3=O)C(=O)N2CCCN(C)C)cc1 (configuration not stated)	10µM	–	–	–	–	–
C[C@@]1(C(=O)O)NCCc2cc(O)c(O)cc21	–	7.9µM	?	–	–	–
O=c1oc2c(CN3CCCCCC3)c(O)ccc2cc1-c1nc2ccccc2[nH]1	–	–	–	–	–	31.6µM
O=C(O)[C@H](/C=C\c1ccccc1)c1ccccc1	–[11.4 µM]	–[11.4 µM]	–[11 µM]	–	–[15.4 µM]	–[15.4 µM]
O=C(Nc1cnc2ccccc2c1)c1ccco1	–	–	–	–	–	–
CCc1nnc2n1N=C(c1ccc(-c3ccc(Cl)cc3Cl)o1)CS2	25µM	–	–	–	–	–
Cc1cc(C)c(C#N)c(SCC(=O)c2cccs2)n1	2.5µM	–	–	–	–	–
NC(=O)SCC(=O)Nc1ccc2ncccc2c1	–[11.4 µM]	–[11.4 µM]	–[11 µM]	–	–[15.4 µM]	–[15.4 µM]
Cc1cnc(CNc2ncnc3ccc(-c4ccc(N(C)C)cc4)cc23)cn1	25µM	–	–	–	–	–
O=C(OCC1OC(OC(=O)c2cc(O)c(O)c(OC(=O)c3cc(O)c(O)c(O)c3)c2)[C@@H](OC(=O)c2cc(O)c(O)c(OC(=O)c3cc(O)c(O)c(O)c3)c2)C(OC(=O)c2cc(O)c(O)c(OC(=O)c3cc(O)c(O)c(O)c3)c2)C1OC(=O)c1cc(O)c(O)c(OC(=O)c2cc(O)c(O)c(O)c2)c1)c1cc(O)c(O)c(OC(=O)c2cc(O)c(O)c(O)c2)c1 (some centres not stated)	·	·	·	·	–	–[3.08 µM]
OC[C@@H]1O[C@@H](n2cnc3cncnc32)[C@@H](O)[C@H]1O	–	–	–	–	–	–
CC1=CC(=O)CC(C)(C)[C@@]1(O)/C=C\C(C)=C\C(=O)O	?	–	–	–	·	·
OCC1OC([S-])[C@H](O)C(O)C1O.[Au+] (some centres not stated)	·	·	·	·	31.6µM	–[3.08 µM]
O=c1cc(CF)[nH]c(=S)[nH]1	–[11.4 µM]	–[11.4 µM]	–[11 µM]	–	–[15.4 µM]	–[15.4 µM]
SMILES	Tau filament bind	Pol III holo inh	Hsp90 Hop PPI	TsaE inh	BRCT PPI red	BRCT PPI green
N#C[C@H]1CN[C@H](N)N[C@@H]1N	–[11.4 µM]	–[11.4 µM]	–[11 µM]	–	–[15.4 µM]	–[15.4 µM]
O=C(c1ccc2nc(-c3ccco3)c(-c3ccco3)nc2c1)N1CCN(c2ccccc2)CC1	1µM	–	?	–	–	–
Nc1c(S(=O)(=O)c2cccs2)c2nc3ccccc3nc2n1Cc1ccc2c(c1)OCO2	–	–	–	–	–	–
Cc1nn(-c2ccccc2)c2c1C(c1cccnc1)N1C=C(S(=O)(=O)N3CCCCC3)C=CC1=N2 (configuration not stated)	16µM	–	?	–	–	–
CCOc1ccccc1N1CCN(S(=O)(=O)c2cccc3nsnc23)CC1	20µM	–	–	–	–	–
Cc1cc2nc([C@H](C)C(=O)c3ccc(Cl)cc3)c(=O)[nH]c2cc1C	–[11.4 µM]	–[11.4 µM]	–[11 µM]	–	–[15.4 µM]	–[15.4 µM]
O=C(CCc1ccc(O)cc1)c1c(O)cc(O)cc1O[C@@H]1O[C@@H](CO)[C@@H](O)[C@@H](O)[C@H]1O	?	–	?	–	·	·
COCCNc1ncnc2ccc(-c3ccoc3)cc12	–	–	–	–	–	–
CCOc1cc(/C=N/NC(=O)c2cc(-c3cccc(OC)c3)n[nH]2)ccc1O	·	·	·	·	–	–
C#CCOC(=O)[C@H](N)CC(N)=O	–[11.4 µM]	–[11.4 µM]	–[11 µM]	–	–[15.4 µM]	–[15.4 µM]
Cc1cccc(Nc2ncccc2C(=O)O)c1C	–	–	–	–	–	–
CNCCCCCCCCSc1nc(C(C)C)ccc1C(=O)c1cccs1	13µM	–	–	–	–	–
N#CC(C(=O)OCc1ccccc1)c1nc2ccccc2nc1N1CCOCC1 (configuration not stated)	2µM	–	–	–	–	–
COc1ccc(-c2cc([C@H](O)[C@@H]3CCCCN3)c3ccccc3n2)cc1	–[11.4 µM]	–[11.4 µM]	–[11 µM]	–	–[15.4 µM]	–[15.4 µM]
CCc1ccc(C2CC(c3ccccc3)Nc3nc(N)nn32)cc1 (configuration not stated)	–	–	–	–	–	–
Cc1ccc2nsnc2c1S(=O)(=O)N1CCN(Cc2ccc3c(c2)OCO3)CC1	15.8µM	–	–	–	–	–
C=CCN(CC=C)c1nc2ccccc2nc1C(C#N)C(=O)OCCOC (configuration not stated)	–	–	–	–	–	–
CCc1nnc2n1N=C(c1ccc(-c3cc(Cl)ccc3Cl)o1)CS2	16µM	–	–	–	–	–
c1cc(OCC2CO2)cc(OCC2CO2)c1 (configuration not stated)	–	–	–	–	–	–
c1csc(-c2nc3nc4ccccc4nc3n2Cc2ccc3c(c2)OCO3)c1	3.16µM	–	–	–	–	–
Cc1c(Cl)c(S(N)(=O)=O)cc(S(N)(=O)=O)c1NC(=O)c1ccc(Cl)cc1	–[11.4 µM]	–[11.4 µM]	–[11 µM]	–	–[15.4 µM]	–[15.4 µM]
COc1ccc(CNC(=O)C(C#N)c2nc3ccccc3nc2N2CCN(C)CC2)cc1 (configuration not stated)	3.2µM	–	–	–	–	–
